What is called AC50 is the concentration at which the activity in the assay is half-maximal. Usually viability stands for a read-out of living cells in per cent, often relative to untreated cells.

Records with an inconclusive call do not appear. Activity calls are given as the source filed them.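 The calls were made as follows, unless noted: active = normalized viability below 100% at a tested concentration; inactive = the rest.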

The results in this text go back to PubChem BioAssay.

The nature of assay [1]: viability loss in pontine glioma line – cell-based, SU-DIPG-XVII, MIPE5.0, CellTiter-Glo, qHTS, dose response (AID 1347060; cut-off not given, nearly all actives have AC50 up to about 26 µM;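 as to AC50: cells exposed to compound for 48 hours before viability readout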). As to conditions: CellTiter-Glo ATP luminescence. A general note: ATP-based viability assays read luminescence as a measure of living cells.
Assay [2] is described as follows: viability loss in pontine glioma line – cell-based, SU-DIPG-XXV, MIPE5.0, CellTiter-Glo, qHTS, dose response (AID 1347065; cut-off not given, nearly all actives have AC50 up to about 26 µM;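 also: cells exposed to compound for 48 hours before ATP readout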). As to conditions: CellTiter-Glo ATP luminescence.
A short description of assay [3]: growth inhibition of DIPG cells – cell-based, MIPE4.0 library, CellTiter-Glo luminescence, qHTS (AID 1347066; cut-off not given, nearly all actives have AC50 up to about 30 µM;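 also: cells exposed to compound for 48 hours before readout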). As to conditions: SU-DIPG-VI viability, CellTiter-Glo ATP luminescence.
Assay [4] can be described thus: JHH-DIPG-1 glioma cell viability, MIPE5.0 library, CellTiter-Glo luminescence, qHTS (AID 1347067; cut-off not given, nearly all actives have AC50 up to about 26 µM;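 also: cells exposed to compound for 48 hours before readout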). The conditions noted are these: JHH-DIPG-1 glioma viability, CellTiter-Glo ATP luminescence.
Assay [5] is described as follows: growth inhibition of DIPG cells – cell-based, MIPE5.0 library, qHTS (AID 1347068; cut-off not given, nearly all actives have IC50 up to about 30 µM). As to conditions: SU-DIPG-XXV viability. (In general: Quantitative high-throughput screening tests each substance at several concentrations.)
Assay [6] in a line: compounds altering HSF1 focus formation in cells – imaging, Selleck Cancer Library (AID 1347162; in the data active = plate-normalised HSF1 focus index below about 0.46). As to conditions: human cells, HSF1 nuclear foci imaging, at 10 µM; SSMD: measured here: HSF1 foci SSMD mean; cell count: measured here: cell number; plate-normalised HSF1 focus index: stronger effect = lower value.
Assay [7] in a line: drug combination growth inhibition, ovarian cancer – cell-based, oncology-focused library, rucaparib conditional, profiling panel (AID 1508598). The conditions noted are these: patient-derived ovarian cancer cells, CellTiter-Glo viability, 144 h, stronger effect = lower value.

For the molecule `COc1ccc2c(c1)CC[C@@H](CN(C)CC(=O)O)[C@H]2c1ccccc1`, the outcome in assay [1], in assay [2], in assay [3], in assay [4] and in assay [5] was inactive.
Turning to `Cc1c(F)cc(C(=O)NC2CC2)cc1-c1c(F)cn2c(C(C)(C)C)nnc2c1F`, the outcome in assay [1], in assay [2], in assay [4] and in assay [5] was inactive.
For the molecule `NC(=O)[C@H]1CCS[C@@H]2C[C@]3(CCCN3C(=O)Cc3ccc(NC(=O)COc4ccc(Cl)cc4Cl)cc3)C(=O)N12`, the values for the AC50 in assay [1], in assay [2] and in assay [4] were 4.17 µM (active), 10.5 µM (active) and 16.6 µM (active), respectively.
On to `O=C(O)c1cnn(-c2nc3cc(OC(F)(F)F)c(Cl)cc3[nH]2)c1`, for which the call in assay [1], in assay [2], in assay [4] and in assay [5] was inactive.
Regarding `Cn1c(-c2ccccc2C(F)(F)F)nnc1C12CCC(c3noc(C4CC(F)(F)C4)n3)(CC1)CC2`, the outcome in assay [1], in assay [2], in assay [4] and in assay [5] was inactive.
With `COc1cc(N2CCN(C)CC2)ccc1Nc1ncc2c(n1)N(C)c1ccccc1C(=O)N2C`, the AC50 was 18.6 µM (active) in assay [1], 18.6 µM (active) in assay [2] and 14.8 µM (active) in assay [4].
Turning to `COc1c(C)cc(NC(=O)c2nn(Cc3ccc(F)cc3)c3c2CN(C(=O)c2ccc[nH]2)C[C@]3(C)C(N)=O)cc1C`, the molecule was classed as inactive in assay [1], in assay [2] and in assay [4].
`COc1ccc(S(=O)(=O)N[C@@H](CNc2nc(C)nc(N3CCC(c4ccc5c(n4)NCCC5)CC3)c2C)C(=O)O)cc1`: the call in assay [1], in assay [2], in assay [4] and in assay [5] was inactive.
On to `C[C@@H](Oc1cc(-n2cnc3ccc(CN4CCN(C)CC4)cc32)sc1C(N)=O)c1ccccc1C(F)(F)F`, for which the half-maximal activity concentration (AC50) in assay [1] was 0.0525 µM (active); in assay [2], 0.0372 µM (active); in assay [3], 18.7 µM (active). Further, the SSMD in assay [6] was 1.17. Besides, the cell count in assay [6] was 6420. Moreover, the plate-normalised HSF1 focus index in assay [6] was 1.06 (inactive). For the same molecule, the viability in assay [7] (at 0.000305 µM, OCI-C5x cells, with rucaparib 10 µM, 100% = cells with rucaparib alone) is 99.2% (active); in assay [7] (at 0.000305 µM, OCI-C5x cells, without rucaparib), 88.3% (active); in assay [7] (at 0.000305 µM, OCI-P5x cells, with rucaparib 20 µM, 100% = cells with rucaparib alone), 87% (active); in assay [7] (at 0.000305 µM, OCI-P5x cells, without rucaparib) it was 33.3% (active); in assay [7] (at 0.00122 µM, OCI-C5x cells, with rucaparib 10 µM, 100% = cells with rucaparib alone) it was 92.1% (active); in assay [7] (at 0.00122 µM, OCI-C5x cells, without rucaparib), 72.7% (active). The viability is 73.8% (active) in assay [7] (at 0.00122 µM, OCI-P5x cells, with rucaparib 20 µM, 100% = cells with rucaparib alone); 22% (active) in assay [7] (at 0.00122 µM, OCI-P5x cells, without rucaparib); 76.5% (active) in assay [7] (at 0.00488 µM, OCI-C5x cells, with rucaparib 10 µM, 100% = cells with rucaparib alone); 44% (active) in assay [7] (at 0.00488 µM, OCI-C5x cells, without rucaparib); 73.2% (active) in assay [7] (at 0.00488 µM, OCI-P5x cells, with rucaparib 20 µM, 100% = cells with rucaparib alone); 18% (active) in assay [7] (at 0.00488 µM, OCI-P5x cells, without rucaparib). Besides, the viability in assay [7] (at 0.0195 µM, OCI-C5x cells, with rucaparib 10 µM, 100% = cells with rucaparib alone) was 46.7% (active); in assay [7] (at 0.0195 µM, OCI-C5x cells, without rucaparib), 33.6% (active); in assay [7] (at 0.0195 µM, OCI-P5x cells, with rucaparib 20 µM, 100% = cells with rucaparib alone), 62.1% (active); in assay [7] (at 0.0195 µM, OCI-P5x cells, without rucaparib), 13.6% (active); in assay [7] (at 0.0781 µM, OCI-C5x cells, with rucaparib 10 µM, 100% = cells with rucaparib alone) it was 41.7% (active); in assay [7] (at 0.0781 µM, OCI-C5x cells, without rucaparib), 30.9% (active). Besides, the viability in assay [7] (at 0.0781 µM, OCI-P5x cells, with rucaparib 20 µM, 100% = cells with rucaparib alone) was 62.6% (active); in assay [7] (at 0.0781 µM, OCI-P5x cells, without rucaparib), 15.3% (active); in assay [7] (at 0.313 µM, OCI-C5x cells, with rucaparib 10 µM, 100% = cells with rucaparib alone), 34.4% (active); in assay [7] (at 0.313 µM, OCI-C5x cells, without rucaparib), 22.2% (active); in assay [7] (at 0.313 µM, OCI-P5x cells, with rucaparib 20 µM, 100% = cells with rucaparib alone), 70.6% (active); in assay [7] (at 0.313 µM, OCI-P5x cells, without rucaparib), 13.4% (active). The viability is 38.1% (active) in assay [7] (at 1.25 µM, OCI-C5x cells, with rucaparib 10 µM, 100% = cells with rucaparib alone); 28.8% (active) in assay [7] (at 1.25 µM, OCI-C5x cells, without rucaparib); 62.3% (active) in assay [7] (at 1.25 µM, OCI-P5x cells, with rucaparib 20 µM, 100% = cells with rucaparib alone); 15.1% (active) in assay [7] (at 1.25 µM, OCI-P5x cells, without rucaparib); 51.4% (active) in assay [7] (at 5 µM, OCI-C5x cells, with rucaparib 10 µM, 100% = cells with rucaparib alone); 3.97% (active) in assay [7] (at 5 µM, OCI-C5x cells, without rucaparib). Moreover, the viability is 0.676% (active) in assay [7] (at 5 µM, OCI-P5x cells, with rucaparib 20 µM, 100% = cells with rucaparib alone) and 11.4% (active) in assay [7] (at 5 µM, OCI-P5x cells, without rucaparib).
As for `CCC[C@H](N[C@H]1CCc2cc(F)cc(F)c2C1)C(=O)Nc1cn(C(C)(C)CNCC(C)(C)C)cn1`, the AC50 was 33.2 µM (active) in assay [1], 18.6 µM (active) in assay [2] and 23.5 µM (active) in assay [4].
